According to PubChem BioAssay AID652104 (National Center for Advancing Translational Sciences (NCATS), 2013):
The whole screen tested about 410,000 compounds, of which about 7,200 (1.8%) were called active. Another 7% or so got no clear call; they are omitted. The entries come from a sample that favours actives as a whole. A call without a number means that no potency is given here. A number with no mark means an inactive call. The call rests on the fitted dose curve; in most records, active means well fitted activation curve with a large enough effect; inconclusive means small, poorly fitted or top-dose-only effect, or another doubt; inactive means no such curve, though single readings can be large or run the other way.

test: qHTS of TDP-43 Inhibitors; conditions: TDP-43 expressing yeast growth rescue, BacTiter-Glo, 24 h; series mostly up to 46.1 µM; further: nearly all actives have a fitted effect of over 50% in size
Source text: The goal of this project is to identify new chemical probes capable of reversing the toxicity associated with TDP-43 which is associated with frontotemporal lobar degeneration and amyotrophic lateral sclerosis. These compounds will provide a complementary approach to deciphering the tangled mechanisms of toxicity and protection that we have uncovered through genome-wide genetic screens and are beginning to uncover in a large-scale proteomics analysis with mass spectroscopy.
To this end, a miniaturized assay was developed to be screened against the Molecular Libraries Small Molecule Repository (MLSMR) to discover TDP-43 inhibitors. Please note that in the set-up this yeast-based assay compounds that inhibit as TDP-43, have a read-out as activators.
NIH Chemical Genomics Center [NCGC]
NIH Molecular Libraries Probe Centers Network [MLPCN]
Assay Submitter (PI): Susan Lindquist, Whitehead Institute/MIT
Dispense 2.5 microL yeast galactose medium per 1536-well plate, pin compound, dispense 2.5 microL TDP-43 expressing yeast in galactose medium at OD600=0.02 (pregrown in raffinose medium to mid-log phase) per well, incubate for 24 hr at 30 deg C, and cell growth will be measured using 5 microL of Bactiter/Glo reagent to entire plate and read using Luminescence Protocol in ViewLux.
Potency means the concentration at half of the fitted maximal effect.

Structure (SMILES) | Potency | growth rescue (activation)
O=C(NC1Cc2ccccc2C1)c1cc(COc2cccc(C(F)(F)F)c2)on1 | inactive | 
CC1Cc2nc(SCC(=O)Nc3ccccc3F)n(C)c(=O)c2S1 (configuration not stated) | inactive | 
CCC(=O)c1cc(F)ccc1OCC(=O)Nc1ccc2c(c1)OCCO2 | inactive | 
COc1ccc(OCCn2cc(C(=O)C3CCCCC3)c3ccccc32)cc1 | inactive | 
CCn1c(SCC(=O)Nc2ccccc2F)nc2c(c1=O)SC(C)C2 (configuration not stated) | 35.5 µM (active) | 
CCn1c(CSCc2c(Cl)cccc2Cl)n[nH]c1=S | 11.2 µM (active) | 
COc1ccc(CNC(=O)CSCc2nc(-c3ccccc3F)oc2C)cc1 | inactive | 
CCNS(=O)(=O)c1cc(-c2nnc(Nc3cccc(C(F)(F)F)c3)c3ccccc23)ccc1C | inactive | 
Cc1nc2ccccn2c(=O)c1NC(=O)c1c(F)cccc1F | inactive | 
Cc1ccccc1NC(=O)c1c(NC(=O)c2ccccc2F)sc2c1CCC(C)C2 (configuration not stated) | inactive | 
CCCOc1ccccc1C1CC(=O)Nc2cc3c(cc21)OCO3 (configuration not stated) | 20 µM (active) | 
COCCNc1cc(-c2ccccc2)nc2cc(-c3cccc(F)c3)nn12 | 3.16 µM (active) | 
COc1cc([N+](=O)[O-])ccc1NC(=S)N1CCN(c2ccccn2)CC1 | inactive | 
CCOc1ccc(OCC)c(NC(=O)c2c(C)nn(-c3ccccc3)c2-n2cccc2)c1 | inactive | 
Cc1cccn2c(=O)c(C(=O)NC(C)c3ccccc3)cnc12 (configuration not stated) | inactive | 
O=C1OC(C(=O)Nc2cccc(Br)c2)Cc2ccccc21 (configuration not stated) | inactive | 
N#C/C(=C\c1ccccc1F)c1nc2ccccc2c(=O)[nH]1 | inactive | 
Cc1cc(-c2ccccc2)n2nc(-c3ccccc3)cc2n1 | inactive | 
C=Cc1ccc(Cn2c(C(=O)OC)cc3sc(C)cc32)cc1 | inactive | 
N#Cc1nc(/C=C/c2ccc(F)cc2)oc1NC1CCCCC1 | inactive | 
COc1ccc(-n2c(SC)nc3sc4c(c3c2=O)CCN(C(C)=O)C4)cc1 | inactive | 

Structure (SMILES) | Potency | growth rescue (activation)
Cc1ccc2cccc(NC(=O)c3ccc(OC(C)C)cc3)c2n1 | 11.2 µM (active) | 
COc1ccc(C(=O)N2CCC(c3nc4ccccc4o3)CC2)cc1 | inactive | 
CCOc1ccccc1NC(=O)c1ccc2c(c1)CCN2S(=O)(=O)c1ccc(C)cc1 | inactive | 
Cc1cc(NC(=O)c2cc(-c3cccs3)on2)nn1Cc1ccc(Cl)cc1 | inactive | 
C[C@@H](Nc1nc(-c2ccccc2)nc2c1oc1ccccc12)C(=O)O | inactive | 
Nc1c(C(=O)c2cccs2)sc2nsc(SCCN3CCCCC3)c12 | inactive | 
N/C(Cc1ccc([N+](=O)[O-])cc1)=N\OC(=O)C1CCCCC1 | 20 µM (active) | 
Cc1ccc(CSc2oc(-c3cccs3)nc2S(=O)(=O)c2ccc(C)cc2)cc1 | inactive | 
COc1ccc(S(=O)(=O)N2CCN(C(=S)NCC3CCCO3)CC2)cc1OC (configuration not stated) | inactive | 
COc1ccccc1-c1cc(C(F)(F)F)nc(S(=O)(=O)CCCC(=O)Nc2ccc(F)cc2F)n1 | 14.1 µM (active) | 
COc1cccc(NC(=O)Cn2c(=O)cc(C)c3c(C)nn(-c4cccc(F)c4)c32)c1 | inactive | 
O=C(COc1ccc2ccccc2c1)N1CCN(C(=O)c2cccs2)CC1 | inactive | 
COc1ccc(S(=O)(=O)NCC(c2ccc(N(C)C)cc2)N2CCc3ccccc32)cc1OC (configuration not stated) |  | -42.7% [at 9.22 µM]
CN(C)c1ccc(-c2nnc(-c3cccnc3)o2)cc1 | 10 µM (active) | 
CCOCc1nnc(NC(=O)CCC2CCCCC2)s1 | inactive | 
CCOCCCNC(=O)c1cc2c(=O)n3ccccc3nc2s1 | inactive | 
CC(C)C1CC2=C(C(=O)OC(C)(C)O2)C(c2ccc(F)cc2)O1 (configuration not stated) | inactive | 
CC1COc2ccccc2N1S(=O)(=O)c1ccccc1 (configuration not stated) | inactive | 
NC(=O)C1CCN(C(=O)c2ccc(F)c(S(=O)(=O)N3CCOCC3)c2)CC1 | inactive | 
COc1ccccc1Nc1c2c(nc3ccc(NC(=O)/C=C/c4cc(OC)c(OC)c(OC)c4)cc13)CCCC2 | inactive | 
O=C(CSc1ccc(-c2ccc(F)cc2)nn1)Nc1ccc2c(c1)OCCO2 | inactive | 

Structure (SMILES) | Potency | growth rescue (activation)
CN(Cc1ccccc1)C(=O)c1cn(C)c2ccc(S(=O)(=O)N(C)C3CCCCC3)cc2c1=O | inactive | 
C=CCn1c(-c2ccccc2OCC)n[nH]c1=S | inactive | 
COc1ccc(N2CCN(S(=O)(=O)CCNC(=O)C(c3ccccc3)c3ccccc3)CC2)cc1 | inactive | 
Cc1c(CNC2CCCCC2)c(C(=O)O)c(C)n1Cc1cccc(Cl)c1 | inactive | 
O=C1NC(c2cc3c(cc2Cl)OCO3)Oc2ccccc21 (configuration not stated) | 22.4 µM (active) | 
Cc1ccc(CN2C(=O)SC(Nc3ccccc3)C2=O)cc1 (configuration not stated) | inactive | 
CCS(=O)(=O)N1CCC(n2c(C)nc3cccnc32)CC1 | inactive | 
Cc1ccc(CNC(=O)CCC(=O)N2Cc3ccccc3Oc3ncccc32)cc1 |  | 14.9% [at 9.22 µM]
CCOc1ccc(S(=O)(=O)N2CCN(C(=S)NCC3CCCO3)CC2)cc1 (configuration not stated) | inactive | 
CCCC(=O)Nc1ccc(NC(=O)c2sc3ccccc3c2Cl)cc1 | inactive | 
CCN(Cc1ccccc1)Cc1c(O)ccc2c(=O)c(-c3ccc(Cl)cc3Cl)coc12 | inactive | 
COc1ccc(-c2cn3c(C)c(C(=O)Nc4cc(C)cc(C)c4)sc3n2)cc1 | inactive | 
Cc1cccc2c(=O)cc(CSc3ccccc3NC(=O)C(C)C)[nH]c12 | inactive | 
CS(=O)(=O)N(CC(=O)Nc1ccc(Cl)c(Cl)c1)C1CCCCC1 | 15.8 µM (active) | 
CCOc1ccccc1NC(=O)C1CCCN(S(=O)(=O)c2cn(C)cn2)C1 (configuration not stated) | inactive | 
Cc1ccccc1NC(=O)CSC1=NCCN1 | inactive | 
Cc1cc(C)c(S(=O)(=O)N2CCOCC2)cc1C | inactive | 
Cc1ccc(C)c(N2CCN(c3ccc4cc(S(=O)(=O)N5CCC(C)CC5)ccc4n3)CC2)c1 | inactive | 
CCOc1cc(C(=O)Nc2nnc3n2CCS3)cc(OCC)c1OCC | inactive | 
CC1CCN(C(=O)CN(c2ccc(Oc3ccccc3)cc2)S(C)(=O)=O)CC1 | 12.6 µM (active) | 
